CHT PAM – allosterically activates the human high affinity choline transporter; Q9GZV3; CHT-expressing cells, membrane potential dye, choline EC20; hits give high values; LV-AA mutant CHT in HEK293 cells; B-score at 10 µM; 310,000 tested, 0.49% active; AID 488977;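 active = initial fluorescence not abnormally high and integrated response B-score, plate-corrected, over 3 SD above library mean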
Target sequence (Q9GZV3 whole entry, looked up): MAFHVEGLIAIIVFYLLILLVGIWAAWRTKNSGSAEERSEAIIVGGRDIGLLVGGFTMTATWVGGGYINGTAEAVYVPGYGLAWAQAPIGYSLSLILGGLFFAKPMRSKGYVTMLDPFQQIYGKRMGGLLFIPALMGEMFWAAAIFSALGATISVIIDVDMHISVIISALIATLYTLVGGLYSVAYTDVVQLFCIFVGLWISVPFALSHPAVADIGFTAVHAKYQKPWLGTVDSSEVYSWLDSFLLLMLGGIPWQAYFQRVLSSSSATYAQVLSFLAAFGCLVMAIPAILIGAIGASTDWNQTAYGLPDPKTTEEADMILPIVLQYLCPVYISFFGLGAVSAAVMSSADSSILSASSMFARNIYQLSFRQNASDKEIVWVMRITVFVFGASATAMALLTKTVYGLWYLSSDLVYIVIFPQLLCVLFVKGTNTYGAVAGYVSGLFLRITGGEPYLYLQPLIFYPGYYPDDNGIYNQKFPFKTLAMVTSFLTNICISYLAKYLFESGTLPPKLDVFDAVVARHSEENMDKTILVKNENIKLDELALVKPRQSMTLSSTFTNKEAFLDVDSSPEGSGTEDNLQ
PHOSPHO1 inh – blocks human PHOSPHO1 phosphatase activity; Q8TCT1; recombinant PHOSPHO1, absorbance phosphatase assay; inhibition, % at 13.3 µM; 290,000 tested, 1.1% active; AID 1565; in the data active = inhibition above about 60%
ANO1 block – mouse TMEM16A channel inhibition, primary screen; 310,000 tested, 1.2% active; AID 588511; Q8BHY3; HEK293 TMEM16A/YFP iodide influx fluorescence, ionomycin; normalized B-score (activity score, 25-100; higher = stronger inhibition) at 10 µM;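 active = ratio plate-corrected score three or more library SD toward inhibition, starting fluorescence score within five deviations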;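 also: score derived from kinetic fluorescence span divided by baseline fluorescence per well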
TMEM16A act – activates or potentiates the mouse TMEM16A chloride channel. Q8BHY3. HEK293 TMEM16A/YFP-H148Q/I152L, iodide quench fluorescence; hits give low values. B-score at 10 µM. 340,000 tested, 0.3% active. AID 623877;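 active = fluorescence-ratio B-score plate-corrected deviation score at least 3 library SD below zero, with starting fluorescence score within 5 deviations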;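 also: channel opened by trigger with iodide after compound preincubation; score built on the fluorescence ratio of max minus min over baseline; more negative score means more quench and so TMEM16A activation or potentiation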
HDAC3 inh – inhibitors of human histone deacetylase 3. O15379. inhibition, % at 8.3 µM. recombinant HDAC3, fluorogenic peptide/trypsin coupled, fluorescence. 320,000 tested, 0.15% active; in the data active = inhibition above about 26%, passing the limit was not always enough
CHT inh – inhibitors of human choline transporter CHT. Q9GZV3. CHT-expressing cells, membrane potential dye, choline response; hits give low values. B-score at 10 µM. 310,000 tested, 0.86% active;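 active = B-score over 3 SD under the library average, and starting fluorescence ratio not unusually high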;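 also: choline stimulus applied at its EC90 after an EC20 pre-addition; B-score computed on integrated fluorescence ratio after choline addition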
CHT inh conf – human CHT inhibition, confirmatory screen | shares compounds with CHT inh | CHT-expressing cells, choline membrane potential dye; LV-to-AA substituted CHT, HEK293 cells | CHT activity remaining % of control (hits give low values), % at 10 µM | 2,400 tested, 70% active;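 active = choline transporter activity left, mean of duplicates at 10 µM, below buffer-only control mean minus 3 SD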;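 also: depolarization triggered by choline at its EC90 following an EC20 pre-addition; 0% = hemicholinium-3 full block and 100% = buffer-only control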
HEK293 CHT ctr – CHT inhibitor counter-screen hit in parental HEK293 cells. shares compounds with CHT inh. membrane potential dye, choline response; active = decrease or increase beyond buffer ±3SD. membrane potential ratio readout (active if shifted either direction beyond buffer ±3SD; no single direction) at 10 µM. 2,400 tested, 4% active. AID 493222;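 also: parental cells lack the transporter so any hit is non-specific; ratio is peak minus trough fluorescence over baseline after EC90 choline challenge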
Numbers without * were called inactive; i = inactive; x = not tested or not shown. The list is not random: actives were taken first. Their share in the collection is about 3.2%.

SMILES	CHT PAM	PHOSPHO1 inh	ANO1 block	TMEM16A act	HDAC3 inh	CHT inh	CHT inh conf	HEK293 CHT ctr
NC(=O)CC(NC(=O)c1ccc(Br)cc1)c1ccc(N2CCCCCCC2)c([N+](=O)[O-])c1 (stereo not drawn)	i	-7.3	i	i	1.9	-5.34*	65.1%*	i
COC(=O)C1Cc2ccccc2CN1S(=O)(=O)c1ccc(C)cc1 (stereo not drawn)	i	18.7	i	i	5.5	i	x	x
O=C(CN1CCOCC1)N1CCN(S(=O)(=O)c2ccccc2)C1c1ccccc1 (stereo not drawn)	i	18.6	i	i	-3.4	-6.9*	i	-9.76*
CCc1c(C)nc2ncnn2c1N1CCN(S(=O)(=O)c2ccc(OC)cc2)CC1	i	-10.2	i	i	-4.2	-6.27*	50.4%*	i
Cc1cc(C)nc(SCc2nnc(SCC(=O)Nc3nc(-c4ccccc4)cs3)n2C)n1	i	-3.3	i	i	1.0	i	x	x
CC(=O)c1c(C)[nH]c(C(=O)CSc2nnc(-c3cccs3)n2Cc2ccccc2)c1C	i	42.2	i	i	9.7	i	x	x
CC1=C(C(=O)O)N2C(=O)[C@@H](NC(=O)[C@H](N)c3ccccc3)[C@H]2SC1	x	-28.1	x	x	x	x	x	x
CC(C)c1ccc(NS(=O)(=O)c2ccc(Cl)nc2)cc1	i	-18.2	i	i	x	i	x	x
Cc1nc(NC(=O)c2ccccc2)sc1-c1csc(Nc2ccc(Cl)cc2Cl)n1	i	15.8	i	x	4.7	i	x	x
O=c1[nH]c(=O)n(Cc2ccco2)c2c1C(C(F)(F)F)(C(F)(F)F)N=C(CCc1ccccc1)N2	i	44.4	i	i	-4.1	i	x	x
CCc1nc(NCCO)c(C#N)c2c1CSC(C)(C)C2	i	24.0	i	i	-1.9	i	x	x
O=C(Nc1ccccc1)c1cccc(S(=O)(=O)NC2CCCC2)c1	i	12.5	i	i	4.2	-5.17*	36.4%*	i
CC1=NN(C(=O)CSCc2ccccc2)C(O)(c2ccc(Cl)cc2)C1 (stereo not drawn)	i	-37.3	i	i	4.0	-6.51*	i	i
Nc1ccc(C(O)(C(F)(F)F)C(F)(F)F)cc1	i	-18.6	i	i	-2.5	i	x	x
CCN1CCN(CC(=O)Nc2ccc(S(=O)(=O)N3C(C)CCCC3C)cc2)CC1 (stereo not drawn)	i	41.6	i	i	-3.5	-5.83*	25.4%*	i
O=C(CSc1c2c(nc3cc(Cl)ccc13)CCCC2)NCCN1CCOCC1	i	-17.1	i	i	-3.2	i	x	x
O=S(=O)(NCC(O)c1ccccc1)c1ccc(-c2ccccn2)s1 (stereo not drawn)	i	16.6	i	i	8.2	i	x	x
COc1cc(C(CCN2CCCC(C)C2)c2c(OC)cc(OC)c3c(-c4ccccc4)cc(=O)oc23)cc(OC)c1OC (stereo not drawn)	i	26.5	i	i	7.3	-8.68*	22.1%*	i
O=C(c1cc2ccccc2oc1=O)N(c1ccccc1)C1C=CS(=O)(=O)C1 (stereo not drawn)	i	-6.2	i	i	0.2	i	x	x
C#CCOCCOCCOCCNc1nc(N2CCN(C(=O)CCCCCCCCCCNC(=O)[C@H](CCCCN)n3cc(CCO)nn3)CC2)nc(N2CCN(C(=O)CCCCCCCCCCNC(=O)[C@H](CCCCN)n3cc(CCCC(=O)O)nn3)CC2)n1	i	x	i	i	13.4	i	x	x
O=C(/C=C/c1ccc(O)c(O)c1)NC(=O)c1ccccc1O	i	23.4	i	i	0.1	i	x	x
Cc1ccccc1OC(C)C(=O)Nc1ccc(S(=O)(=O)Nc2nccs2)cc1 (stereo not drawn)	i	-1.8	i	i	3.3	-7.21*	47.2%*	i
Cc1ccc(S(=O)(=O)N2[C@@H](c3ccc(Cl)cc3)C(C(=O)O)=CC[C@H]2c2ccc(Cl)cc2)cc1	i	x	100*	i	5.3	-5.7*	61.6%*	i
Cc1nc2nc(-c3ccccc3)cc(=O)n2[nH]1	i	-34.4	i	i	9.2	i	x	x
Cn1ccnc1SCC(=O)Nc1ccc2nc(SCC(=O)NC3CC3)sc2c1	i	23.8	i	x	1.5	-16*	20.5%*	i
SMILES	CHT PAM	PHOSPHO1 inh	ANO1 block	TMEM16A act	HDAC3 inh	CHT inh	CHT inh conf	HEK293 CHT ctr
S=c1[nH]nc(Cc2ccccc2)n1Cc1ccco1	i	25.3	i	i	6.0	i	x	x
COc1ccc(-c2nc(C=O)cs2)cc1	i	19.7	i	i	2.4	-5.51*	23.0%*	i
O=[N+]([O-])c1ccc(Nc2ccccc2)c2nonc12	i	23.3	i	i	2.6	-5.98*	46.6%*	i
CC(=O)C1=C(O)C(=O)N(Cc2ccccc2)C1c1ccccc1F (stereo not drawn)	i	-29.2	i	i	-2.6	-8.36*	i	i
O=C(CSc1nc2cc(Cl)ccc2s1)NC(=O)NCc1ccco1	i	35.5	i	i	0.7	i	x	x
COc1cc(C(CCN2CCCCC2)c2c(OC)cc(OC)c3c(-c4ccccc4)cc(=O)oc23)cc(OC)c1OC (stereo not drawn)	i	35.3	i	i	3.2	-8.05*	44.2%*	i
Cc1ccc(Cn2nnc3c(=O)[nH]c(C4CCCN(C(=O)c5ccco5)C4)nc32)cc1 (stereo not drawn)	i	18.4	i	i	0.1	i	x	x
Cc1nc2nc(SCC(=O)C(C)(C)C)[nH]c2cc1Br	i	47.6	i	i	3.2	i	x	x
Cc1ccc(S(=O)(=O)NC(=O)COc2cc(C)ccc2C(C)C)cc1	i	16.2	i	i	8.3	-5.87*	49.5%*	i
CN1CCN(Cc2ccc(Sc3ccc(Cl)cc3)c([N+](=O)[O-])c2)CC1	i	53.2	i	i	x	-5.07*	61.1%*	i
CCOC(=O)c1cc(C(=O)NC(C)c2ccccc2)c(=O)[nH]c1C (stereo not drawn)	i	23.9	i	i	-3.3	-11.5*	26.3%*	i
CN1CCc2c(OCc3ccc(F)cc3)cccc2C1=O	i	45.6	i	i	-3.3	i	x	x
CC1CCN(CCNC(=O)CCS(=O)(=O)c2ccc(Br)cc2)CC1	i	-10.0	i	i	-7.4	-5.29*	i	i
O=C(O)c1cc([N+](=O)[O-])ccc1NCc1ccccc1Cl	i	-15.8	i	i	0.8	-5.58*	i	i
COc1ccccc1NC(=O)CCC(=O)OCC(=O)c1ccc(C)c([N+](=O)[O-])c1	i	13.7	i	i	-2.2	i	x	x
COc1cccc(CNc2ncn[nH]2)c1OCc1ccccc1F	i	-5.1	i	i	-12.1	i	x	x
CC1(C)c2cc(Cl)ccc2-n2c1cc(O)c(-c1ccccc1)c2=O	i	46.6	i	i	-3.0	-6.04*	44.3%*	i

Screening results: PubChem BioAssay, several laboratories
